Some test systems named below: CLK2; CLK3; CLK4; CSF1R-autoinhibited; CSF1R; CSK; CSNK1A1L; CSNK1A1; CSNK1D; CSNK1E; CSNK1G1; CSNK1G2; CSNK1G3; CSNK2A1; CSNK2A2; DAPK1; DAPK2; DAPK3.
Holding throughout (settings): concentration: 1 μM,replicates: in singlicate; n = 1
For the next experiment, the system named is T1, CTK.
T1 construct: gene MATK

Another experiment has as its system T2, DCAMKL1.
T2 construct: gene DCLK1
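Note: KINOMEscan kinase panel screen.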

With `Cn1ccc2ncnc(Oc3ccc(NC(=O)Nc4ccnc(C(F)(F)F)c4)c(Cl)c3)c21`, the “%Inh” value came to 0% with CLK2; 0% in the experiment with CLK3; 0% with CLK4; 6% in the experiment with CSF1R-autoinhibited; 92.3% in the experiment with CSF1R; 0% with CSK. Besides, the “%Inh” value in the experiment on CSNK1A1L turned out to be 16%; with CSNK1A1 it was 0%; with CSNK1D it was 0%; in the experiment with CSNK1E, 0%; in the experiment with CSNK1G1, 0%; with CSNK1G2, 9%. Also, the “%Inh” value in the experiment on CSNK1G3 came to 0%; in the experiment with CSNK2A1 it was 0%; in the experiment with CSNK2A2, 10%; in the experiment on CTK, 0%; in the experiment with DAPK1 it was 7%; in the experiment with DAPK2 it was 0%. Also, the “%Inh” value in the experiment on DAPK3 was determined as 0%; with DCAMKL1, 4%.
Turning to `COc1ccc(Nc2nccc(N3CCC(NC(=O)c4cccc(C#N)c4)C3)n2)cc1` (centres unmarked) [GSK1379730], the “%Inh” value in the experiment with CLK2 came to 0%; with CLK3, 5%; in the experiment with CLK4 it was 21%; in the experiment on CSF1R-autoinhibited, 24%; with CSF1R, 0%; in the experiment on CSK, 0%. The “%Inh” value in the experiment with CSNK1A1L is 11%; in the experiment with CSNK1A1, 0%; in the experiment on CSNK1D, 29%; with CSNK1E it was 27%; with CSNK1G1 it was 3%; with CSNK1G2, 0%. For the same compound, the “%Inh” value with CSNK1G3, with CSNK2A1, in the experiment with CSNK2A2, with CTK, with DAPK1 and in the experiment with DAPK2 was 0% in each case. The “%Inh” value in the experiment on DAPK3 was 4%; in the experiment on DCAMKL1 it was 8%.
For the compound `Cn1ccc2ncnc(Oc3ccc(NC(=O)Nc4cncc(C(F)(F)F)c4)c(Cl)c3)c21`, the “%Inh” value in the experiment on CLK2 is on record as 7%; with CLK3 it was 0%; in the experiment on CLK4, 7%; in the experiment on CSF1R-autoinhibited, 0%; in the experiment on CSF1R it was 99.4%; with CSK it was 0%. Also, the “%Inh” value in the experiment with CSNK1A1L was found to be 0%; in the experiment on CSNK1A1, 0%; in the experiment with CSNK1D it was 0%; with CSNK1E, 0%; in the experiment with CSNK1G1, 0%; with CSNK1G2, 5%. Besides, the “%Inh” value with CSNK1G3, with CSNK2A1, with CSNK2A2, in the experiment with CTK, in the experiment on DAPK1 and in the experiment on DAPK2 was 0% in each case. Moreover, the “%Inh” value with DAPK3 and in the experiment on DCAMKL1 was 0% throughout.
Turning to `Cl.c1ccc(Oc2ccc(Nc3ccnc4cc(-c5ccc(CN6CCNCC6)o5)ccc34)cc2)nc1` [GW567142], the “%Inh” value worked out at 0% with CLK2; 15% in the experiment on CLK3; 0% in the experiment with CLK4; 0% in the experiment with CSF1R-autoinhibited; 43% in the experiment on CSF1R; 72% in the experiment with CSK. The “%Inh” value with CSNK1A1L stood at 0%; with CSNK1A1 it was 0%; in the experiment with CSNK1D, 16%; in the experiment on CSNK1E, 40%; in the experiment on CSNK1G1, 0%; in the experiment on CSNK1G2 it was 0%. The “%Inh” value in the experiment on CSNK1G3 amounted to 32%; in the experiment on CSNK2A1 it was 0%; in the experiment on CSNK2A2, 3%; with CTK, 10%; with DAPK1 it was 19%; in the experiment on DAPK2, 0%. In addition, the “%Inh” value came out at 21% with DAPK3 and 11% in the experiment on DCAMKL1.
As for `CS(=O)(=O)Nc1ccc(-c2ccnc3[nH]ccc23)cc1` [GSK993273], the “%Inh” value in the experiment on CLK2 is recorded as 94.8%; in the experiment on CLK3, 58%; in the experiment on CLK4, 96.3%; in the experiment with CSF1R-autoinhibited, 0%; in the experiment with CSF1R, 32%; in the experiment with CSK, 0%. The “%Inh” value in the experiment with CSNK1A1L is 21%; in the experiment with CSNK1A1 it was 5%; with CSNK1D, 20%; in the experiment on CSNK1E, 33%; with CSNK1G1, 0%; in the experiment with CSNK1G2, 0%. Moreover, the “%Inh” value in the experiment on CSNK1G3 was determined as 17%; in the experiment with CSNK2A1 it was 0%; in the experiment on CSNK2A2 it was 16%; with CTK it was 0%; in the experiment on DAPK1 it was 73%; in the experiment on DAPK2 it was 54%. Also, the “%Inh” value in the experiment with DAPK3 was 89%; in the experiment on DCAMKL1, 6%.
In the case of `Cn1ccc2ncnc(Oc3ccc(NC(=O)Nc4cccc(C(F)(F)F)c4)c(Cl)c3)c21`, the “%Inh” value with CLK2 stood at 1%; in the experiment on CLK3 it was 0%; in the experiment with CLK4, 0%; in the experiment with CSF1R-autoinhibited, 18%; with CSF1R, 99.5%; with CSK, 15%. The “%Inh” value in the experiment on CSNK1A1L is reported as 0%; with CSNK1A1, 0%; with CSNK1D it was 0%; in the experiment with CSNK1E, 0%; with CSNK1G1, 0%; in the experiment with CSNK1G2, 3%. Besides, the “%Inh” value is given as 0% in the experiment on CSNK1G3; 0% in the experiment with CSNK2A1; 5% in the experiment on CSNK2A2; 0% in the experiment on CTK; 89% in the experiment on DAPK1; 0% in the experiment on DAPK2. For the same compound, the “%Inh” value in the experiment on DAPK3 is given as 0%; in the experiment with DCAMKL1 it was 46%.
Turning to `NC(=O)c1ccc(-c2cc3ncnc(SCC(=O)O)c3s2)cc1`, the “%Inh” value with CLK2 was 52%; in the experiment on CLK3 it was 10%; with CLK4, 87%; with CSF1R-autoinhibited, 37%; with CSF1R, 5%; in the experiment on CSK, 0%. In addition, the “%Inh” value in the experiment on CSNK1A1L is recorded as 0%; with CSNK1A1 it was 0%; in the experiment with CSNK1D, 3%; in the experiment with CSNK1E, 0%; in the experiment on CSNK1G1, 0%; in the experiment on CSNK1G2, 17%. Also, the “%Inh” value in the experiment with CSNK1G3 is 4%; with CSNK2A1, 74%; in the experiment with CSNK2A2, 78%; in the experiment on CTK, 0%; in the experiment with DAPK1 it was 0%; with DAPK2, 0%. Also, the “%Inh” value in the experiment on DAPK3 amounted to 5%; in the experiment on DCAMKL1 it was 20%.
Regarding `CN1CCN(CCNc2nc3cc(Oc4ccc(NC(=O)Nc5cc(C(F)(F)F)ccc5F)cc4)ccc3[nH]2)CC1.Cl.Cl` [GW768504], the “%Inh” value in the experiment with CLK2 is 0%; with CLK3, 0%; in the experiment on CLK4, 14%; with CSF1R-autoinhibited, 0%; in the experiment with CSF1R it was 60%; in the experiment on CSK, 0%. The “%Inh” value turned out to be 0% in the experiment with CSNK1A1L; 19% in the experiment with CSNK1A1; 0% in the experiment with CSNK1D; 6% in the experiment on CSNK1E; 0% in the experiment with CSNK1G1; 0% in the experiment on CSNK1G2. For the same compound, the “%Inh” value is 0% in the experiment on CSNK1G3; 0% in the experiment on CSNK2A1; 7% in the experiment with CSNK2A2; 0% in the experiment with CTK; 0% in the experiment on DAPK1; 0% with DAPK2. Moreover, the “%Inh” value in the experiment on DAPK3 is 0%; in the experiment with DCAMKL1, 34%.
On to `CN(c1ccc2c(c1)nc(NCc1ccc(F)cc1)n2C)c1ccnc(Nc2ccc(CS(C)(=O)=O)cc2)n1.Cl` [GW813244], for which the “%Inh” value in the experiment with CLK2 was found to be 46%; with CLK3, 0%; in the experiment on CLK4, 17%; with CSF1R-autoinhibited it was 62%; with CSF1R, 100%; in the experiment on CSK, 0%. Moreover, the “%Inh” value in the experiment on CSNK1A1L turned out to be 5%; in the experiment on CSNK1A1, 28%; with CSNK1D, 10%; in the experiment with CSNK1E, 0%; in the experiment with CSNK1G1, 0%; in the experiment on CSNK1G2, 6%. The “%Inh” value in the experiment on CSNK1G3 is recorded as 0%; in the experiment on CSNK2A1, 0%; in the experiment on CSNK2A2, 24%; with CTK, 14%; with DAPK1, 5%; with DAPK2, 7%. Besides, the “%Inh” value in the experiment with DAPK3 came to 0%; with DCAMKL1, 28%.
Consider `OCCn1cc(-c2cnc3nnn(Cc4ccc5ncccc5c4)c3n2)cn1`, for which the “%Inh” value was 0% in the experiment on CLK2; 0% in the experiment on CLK3; 0% with CLK4; 25% in the experiment with CSF1R-autoinhibited; 0% with CSF1R; 33% in the experiment on CSK. For the same compound, the “%Inh” value worked out at 0% in the experiment with CSNK1A1L; 15% in the experiment on CSNK1A1; 0% in the experiment on CSNK1D; 0% in the experiment with CSNK1E; 1% in the experiment on CSNK1G1; 0% with CSNK1G2. In addition, the “%Inh” value amounted to 9% with CSNK1G3; 0% in the experiment with CSNK2A1; 0% in the experiment on CSNK2A2; 0% with CTK; 0% in the experiment on DAPK1; 0% with DAPK2. Besides, the “%Inh” value came to 0% in the experiment with DAPK3 and 66% in the experiment on DCAMKL1.

These data come from PMC5540273 (PLoS ONE, 2017).
